Test results as given in PubChem BioAssay AID463173 (ICCB-Longwood Screening Facility, Harvard Medical School, 2010).
The campaign covered roughly 52,000 compounds. About 1,700 (3.3%) were called active. The list comes from a sample in which actives are over-represented; it also holds similar structures and randomly drawn compounds. Values without a mark were called inactive. Rule as the data show it: active = survival mostly below about 52% (no sharp cut-off); inactive = mostly above about 56%.

Each molecule was assayed on Wild type (assay: S. aureus survival, RN4220 and DeltatarO strains – OD600, teichoic acid synthesis inhibitors, primary screen (AID 463173)). Settings: S. aureus RN4220 wild type/DeltatarO growth, OD600, 18 h, hits give low values, screened at 18.75 µg/mL (by protocol).
`Cc1ccc(Cn2c(=O)n(Cc3ccccc3)c(=O)c3c(C)c(C)sc32)cc1` showed a survival of 83%. Molecule `Cn1c(SCCC(=O)O)nnc1-c1ccncc1` has a survival of 105%. `COc1ccc(Cl)cc1NC(=O)COC(=O)CC(C)(C)CC1=NS(=O)(=O)c2ccccc2N1` gave a survival of 81%. In the case of `COc1ccc(C(C)C)cc1S(=O)(=O)N1CC(C)OC(C)C1` (stereo unspecified), the survival is reported as 109%. `CCOc1ccccc1CNS(=O)(=O)c1ccc2[nH]c(=O)ccc2c1` showed a survival of 71%. For `Cc1ccc(CN2CCCn3nc(C(=O)NC(C)C)cc3C2=O)cc1`, the survival was -2% (active). `CCOc1cccc(C(=O)Nc2cc(C)c(O)c(-c3nc4ncccc4o3)c2)c1` was tested, and the survival was 84%. With `COc1ccc(Cn2c(SCc3ccc(C(=O)NCCc4ccccc4)cc3)nc3cccnc32)cc1` the survival was 77%. `O=C(Nc1c(C(=O)N2CCN(c3ccc(F)cc3)CC2)oc2ccccc12)c1ccco1` was tested, and the survival was 88%. Molecule `COc1ccc2c(c1)c1c(c(=O)n(-c3cccc(C)c3)c(=O)n1CC(=O)N1CCCC1)n2C` has a survival of 82%. With `Cc1ccc2c(=O)c(C(=O)c3cccc(Cl)c3)cn(CC(=O)NC3CCCCC3)c2n1` the survival was 126%. Work on `COc1ccc(CNC(=O)C(=O)NCC(c2ccc3c(c2)OCO3)N2CCOCC2)cc1` (stereo unspecified) yielded a survival of 80%. `O=C(Cn1c(=O)n(CC2CCCO2)c(=O)c2ccccc21)Nc1cccc(Cl)c1` (stereo unspecified) showed a survival of 82%. Molecule `O=C1CC(c2nnc(Cc3cccc(Cl)c3)o2)CN1c1ccccc1` (stereo unspecified) has a survival of 113%. `Cc1ccc(CNC(=O)C(C)n2ccc3cc(S(=O)(=O)N4CCCC4)ccc32)cc1` (stereo unspecified) was tested, and the survival was 66%. Work on `O=C(C1CCCCC1)N(Cc1cccnc1)c1nc2ccc(Cl)cc2s1` yielded a survival of 72%. With `CC(=O)c1cccc(NC(=O)c2ccc3c(c2)CCN3S(=O)(=O)c2ccccc2)c1` the survival was 71%. In the case of `Cc1cc(C)n(-c2nc3ccccc3nc2Nc2ccc(Cl)c(Cl)c2)n1`, the survival is reported as 1% (active). `COc1ccc(CCN(Cc2nc3ccccc3c(=O)[nH]2)C(=O)c2ccco2)cc1` gave a survival of 81%. In the case of `Cc1cc2nnc(SCc3ccc(F)cc3)n2c2ccccc12`, the survival is reported as -2% (active). With `CCOC(=O)c1c(C)oc2nc(C)nc(Nc3ccc(CC)cc3)c12` the survival was 115%. In the case of `CCOC(=O)c1ccc(NS(=O)(=O)c2cc(Br)cc3c2N(C(C)=O)C(C)C3)cc1` (stereo unspecified), the survival is reported as 83%. `COc1ccc(NC(=O)c2cccn2-c2nnc(N3CCCCC3)s2)c(OC)c1` was tested, and the survival was 73%. Molecule `COc1cccc(NC(=O)CCc2nc3c(C)nn(-c4ccc(C)cc4)c3n(C)c2=O)c1` has a survival of 72%. `Cc1[nH]n2c(=O)cc(-c3ccccc3Cl)nc2c1-c1ccccc1` was tested, and the survival was -13% (active). With `C=Cc1ccc(CN2C(=O)N(c3ccc(CC)cc3)S(=O)(=O)c3ccccc32)cc1` the survival was 1% (active). `CC(C)(C)OC(=O)N1CCC(c2c(C(=O)NCCN3CCOCC3)cnn2-c2ccc(F)cc2F)CC1` was tested, and the survival was -3% (active). Work on `Cc1cccc(NC(=O)c2oc3ccccc3c2NC(=O)c2cc(=O)c3cc(Cl)ccc3o2)c1` yielded a survival of 85%. `CCOc1cc(-c2nc(-c3ccc(-c4ccc(C)cc4)nc3OC)no2)cc(OCC)c1OCC` was tested, and the survival was 56%. `CCOc1ccc(CCNC(=O)c2cc3cc4cc(OC)ccc4nc3s2)cc1OCC` gave a survival of 117%. `Cc1ccn2cc(CNC(=O)c3cccc(C(F)(F)F)c3)nc2c1` gave a survival of 86%. `Brc1ccc(-n2nc(-c3ccccc3)c3cnc4cc5c(cc4c32)OCO5)cc1` showed a survival of 112%. `O=C(NCC1CCN(Cc2ccccc2F)CC1)Nc1ccc(F)c(Cl)c1` gave a survival of 73%. Molecule `CCc1ccc(-c2cc(C)no2)cc1S(=O)(=O)NCc1ccco1` has a survival of 76%. `COC(=O)c1ccc(Cn2c(SCC(=O)N(C)c3ccccc3)nc3ccccc32)cc1` showed a survival of 75%. `Cn1cnc2c(=O)oc3ccc(S(=O)(=O)N4CCN(c5cccc(Cl)c5)CC4)cc3c21` was tested, and the survival was -6% (active). `CC(C)CC(NC(=O)C1CCCCC1)C(=O)Nc1cccc(C(F)(F)F)c1` (stereo unspecified) showed a survival of 64%. With `Cc1cc(C)cc(Nc2cc(C(=O)NCCCN(Cc3ccccc3)C(C)C)c3ccccc3n2)c1` the survival was -6% (active). `CCc1ccc(CNC(=O)c2cc(=O)[nH]c3ccc(S(=O)(=O)N4CCCCC4)cc23)cc1` gave a survival of 91%. `Cc1cccc(-c2cc3nc(-c4ccccc4)cc(=O)n3[nH]2)c1` gave a survival of 93%. `CCN1CCN(C(C)C(=O)NC(c2ccccc2)c2ccccc2)CC1` (stereo unspecified) was tested, and the survival was 113%. Work on `Cc1ccc(CNC(=O)c2ccc3oc(=O)n(Cc4ccccc4)c3c2)cc1` yielded a survival of 57%. `CCN(CC)C(=O)CSc1nsc(SCC(=O)N(CC)CC)c1C#N` showed a survival of 102%. With `Oc1c(C(c2ccccc2Cl)N2CCCC2)sc2nc(-c3ccco3)nn12` (stereo unspecified) the survival was 82%. In the case of `CCc1ccc(NC(=O)N(Cc2cn(CC)c3ccccc23)C2CCCCC2)cc1`, the survival is reported as 0% (active). `O=C(C1CCC(Cn2c(=O)c3sccc3n(Cc3ccccc3)c2=O)CC1)N1CCOCC1` (stereo unspecified) showed a survival of 95%. For `CCOC(=O)c1cc(=O)n2[nH]c(-c3ccc(C)cc3)cc2n1`, the survival was 107%. In the case of `COc1nnc(-c2ccc(N3CCCCC3)c(NC(=O)c3ccc(C)cc3)c2)c2ccccc12`, the survival is reported as 36%. For `O=C(Nc1ccccc1C(=O)OCc1cc(=O)n2c3c(sc2n1)CCCC3)c1cccc(Cl)c1`, the survival was 73%. `CC(C)OCCCNC(=O)Cn1ccc2cc(S(=O)(=O)N3CCCCCC3)ccc21` was tested, and the survival was 124%. `Cc1ccc(CCNC(=O)c2nn(C)c3c2CSc2ccccc2-3)cc1` gave a survival of 90%. Molecule `Cc1ccc(C)c(N2CCN(S(=O)(=O)c3ccc4oc(=O)c5ncn(C)c5c4c3)CC2)c1` has a survival of 81%. Work on `COc1cc(C(=O)Nc2nonc2-c2ccc(Cl)cc2)cc(OC)c1OC` yielded a survival of 94%. `CS(=O)(=O)N1CCN(C(=O)c2ccccc2)CC1` was tested, and the survival was 110%. Work on `Cc1ccc2nc(CSc3nnc(NC(=O)COc4ccccc4)s3)cc(=O)n2c1` yielded a survival of 63%. `CCc1cccc(NC(=O)CSc2ncc3c(n2)-c2ccccc2N(CC)S3(=O)=O)c1` showed a survival of 95%. For `CCCCOc1ccc(C2=NC(c3ccncc3)=Nc3ccc(Br)cc3N2)cc1`, the survival was -4% (active). `COc1ccc(CCNC(=O)Cn2c(-c3ccc(F)cc3)cc(C(C)=O)c2C)cc1OC` gave a survival of 54%. With `Cc1cccc2nc(-c3ccccn3)c(Nc3ccc(F)cc3)n12` the survival was 4% (active). In the case of `CCCCOc1ccc(CN2C(=O)C(=O)c3cc(C)ccc32)cc1OC`, the survival is reported as 87%. For `O=c1c2[nH]c3ccccc3c2nc(SCc2cccc(F)c2)n1-c1ccccc1`, the survival was 53%. For `Cc1cccc(C)c1NCc1nnc(SCC(N)=O)n1-c1ccccc1`, the survival was 110%. Work on `COc1ccc(-c2csc(=Nc3ccccc3)n2CCO)cc1F` yielded a survival of 63%. `Cc1cccc(NC(=O)c2c(NC(=O)c3cccs3)sc3c2CCC(C)C3)c1` (stereo unspecified) showed a survival of 75%. `CCOc1ccccc1-c1nnc(SCc2ccc(Cl)cc2)o1` was tested, and the survival was -14% (active). Molecule `COc1cc(O)ccc1-c1nc2cc(C)ccn2c1Nc1ccccc1C` has a survival of 73%. In the case of `CCOC(=O)c1c(Oc2ccc(C(C)=O)cc2)nnc(-c2ccccc2)c1-c1ccccc1`, the survival is reported as 92%. In the case of `OCc1cnc(SCc2ccc(F)cc2)n1Cc1ccc(F)cc1`, the survival is reported as 85%. `COC(=O)c1ccc(Nc2nc(-c3ccc(C)cc3)nc3ccccc23)cc1` was tested, and the survival was 7% (active). For `O=S(=O)(c1ccc2nc(N3CCN(c4cccc(Cl)c4)CC3)ccc2c1)N1CCCCC1`, the survival was 55%. `O=C(CSc1nc(=O)[nH]c2c1CCCC2)NCc1ccccc1Cl` gave a survival of 135%. `CCN(C(=O)CCc1nc(-c2ccc(C)cc2)no1)c1cc(C)ccc1C` was tested, and the survival was 0% (active). Molecule `Cc1c(C(=O)N2CCC(C)CC2)c(S(=O)(=O)NCc2ccc(Cl)cc2)c(C)n1C` has a survival of 133%. `COc1ccccc1Cn1cc(C(=O)c2ccccc2)c(=O)c2cc(OC)c(OC)cc21` was tested, and the survival was 10% (active). `Cc1c(Cl)cccc1-n1ncc(C(=O)NC2CCCCC2)c1C1CCN(C(=O)OC(C)(C)C)CC1` showed a survival of 75%. Work on `Cc1ccc(CNC(=O)CN(C)S(=O)(=O)c2ccc3c(c2)c(=O)n(C)c(=O)n3C)cc1` yielded a survival of 84%. For `CC(C)(C)C(=O)NC1CCN(S(=O)(=O)c2ccccc2C(=O)O)CC1`, the survival was 105%. `Clc1cccc(-c2noc3ncnc(NC4CCCCC4)c23)c1` gave a survival of 79%. With `O=C(Nc1c(Cl)cccc1Cl)c1cc(-c2cccc(O)c2)on1` the survival was 5% (active). Molecule `Cc1ccc(O)c(C2=Nc3ccccc3N=C(c3cccc(F)c3)C2)c1` has a survival of 139%. Molecule `COc1ccc(CNc2oc(-c3ccc(COc4ccc(OC)cc4)o3)nc2C#N)cc1` has a survival of 129%. In the case of `Cc1ccc(Sc2c(C)nn(C(=O)COc3ccccc3Br)c2C)cc1`, the survival is reported as 90%. With `COc1cccc(CNC(=O)CCC(=O)N2CC3CCCN3c3ccccc32)c1` (stereo unspecified) the survival was 65%. For `Cc1c(Cl)cccc1-c1ccc(C(=O)Nc2ccc(F)cc2)o1`, the survival was -1% (active). In the case of `COc1ccc(CC(=O)Nc2ccc(-c3nc4ccccc4s3)c(C)c2)cc1`, the survival is reported as 69%. Molecule `COc1cc(Cl)c(C)cc1NC(=O)c1nn(C)c2c1CSc1ccccc1-2` has a survival of 85%. `CCN(CCCNC(=O)c1nn(-c2ccc(C)cc2)c(=O)c2c1c1ccccc1n2C)c1ccccc1` showed a survival of 82%. For `CCOc1ccc(CCNC(c2nnc(-c3ccccc3)o2)c2ccccc2Cl)cc1OCC` (stereo unspecified), the survival was 4% (active). `Cc1cc(Nc2ccc(Br)c(C)c2)n2nc(-c3ccco3)nc2n1` was tested, and the survival was -6% (active). Molecule `COc1ccc(-c2cn3nc(N4CCCC(C(=O)Nc5ccc(Cl)cc5C)C4)sc3n2)cc1` (stereo unspecified) has a survival of 77%. For `CC(C)(C)C1CCc2c(sc(NC(=O)c3ccccc3F)c2C(=O)NCc2ccco2)C1` (stereo unspecified), the survival was 70%.
